Laboratory results from PubChem BioAssay (NCI).
This is part of a sample that, as a whole, favours compounds with a hit. Of some 83,000 tested, about 20% had one in any assay.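 Method: cells in 96-well plates; compound added at one concentration; 48 h incubation; percent growth measured; values under 10 scored active.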 Calls of active or inactive are those of the source.

Legend:
Test in all cases: NCI-60 one-dose screen, 48 h (100 = growth as untreated, 0 = no growth, -100 = all killed)
Settings in all cases: 10 µM unless noted
NCI-H23 lung = system: NCI-H23 lung
NCI-H226 lung = system: NCI-H226 lung
NCI-H322M lung = system: NCI-H322M lung
HOP-62 NSCLC = system: HOP-62 NSCLC
NCI-H460 lung = system: NCI-H460 lung
HOP-92 NSCLC = system: HOP-92 NSCLC
NCI-H522 lung = system: NCI-H522 lung
786-0 renal = system: 786-0 renal
COLO 205 colon = system: COLO 205 colon
DU-145 prostate = system: DU-145 prostate
K-562 leukemia = system: K-562 leukemia
MALME-3M melanoma = system: MALME-3M melanoma
MDA-MB-231 breast = system: MDA-MB-231 breast
RXF 393 renal = system: RXF 393 renal
SF-268 CNS = system: SF-268 CNS
SF-295 CNS = system: SF-295 CNS
SF-539 CNS = system: SF-539 CNS
UACC-257 melanoma = system: UACC-257 melanoma
M14 melanoma = system: M14 melanoma
A549/ATCC NSCLC = system: A549/ATCC NSCLC

Measured: growth

Cc1ccc2c(c1)CC(O)CC1C(=O)N(CCO)CC(=O)N21 (stereo not drawn)
inactive: NCI-H23 lung 99.3% | NCI-H226 lung 95.9% | NCI-H322M lung 105% | HOP-62 NSCLC 101% | NCI-H460 lung 109% | HOP-92 NSCLC 124% | NCI-H522 lung 82.5% | 786-0 renal 104% | COLO 205 colon 110% | DU-145 prostate 111% | K-562 leukemia 101% | MALME-3M melanoma 100% | MDA-MB-231 breast 92.4% | RXF 393 renal 90.5% | SF-268 CNS 99.7% | SF-295 CNS 101% | SF-539 CNS 102% | UACC-257 melanoma 81.1% | M14 melanoma 103%

CC(C)(C)n1cc(-c2ccnc(NCCNS(=O)(=O)c3cccc4ccccc34)c2)c(-c2cccc(O)c2)n1
inactive: NCI-H23 lung 69.7% | NCI-H226 lung 75.3% | NCI-H322M lung 89.6% | HOP-62 NSCLC 88.2% | NCI-H460 lung 55.9% | HOP-92 NSCLC 64.5% | NCI-H522 lung 61.9% | A549/ATCC NSCLC 62.7% | 786-0 renal 64.3% | DU-145 prostate 83.3% | K-562 leukemia 15.4% | MALME-3M melanoma 75.7% | MDA-MB-231 breast 81.9% | RXF 393 renal 73.3% | SF-268 CNS 81.4% | SF-295 CNS 92.5% | SF-539 CNS 77.1% | UACC-257 melanoma 81.1% | M14 melanoma 66.5%
active: COLO 205 colon -33.1%

CCOC(=O)c1c(N)sc2cc(O)ccc12
inactive: NCI-H23 lung 95.2% | NCI-H226 lung 110% | NCI-H322M lung 91.1% | HOP-62 NSCLC 104% | NCI-H460 lung 112% | HOP-92 NSCLC 121% | NCI-H522 lung 80% | 786-0 renal 104% | COLO 205 colon 112% | DU-145 prostate 89.2% | K-562 leukemia 89.9% | MALME-3M melanoma 118% | MDA-MB-231 breast 106% | RXF 393 renal 115% | SF-268 CNS 105% | SF-295 CNS 96.3% | SF-539 CNS 106% | UACC-257 melanoma 115% | M14 melanoma 108%

[2H]C([2H])([2H])Oc1c(F)cccc1/C=C/C(=O)/C=C(O)/C=C/c1cccc(F)c1OC([2H])([2H])[2H]
inactive: NCI-H23 lung 86.1% | NCI-H226 lung 108% | NCI-H322M lung 102% | HOP-62 NSCLC 110% | NCI-H460 lung 99.1% | HOP-92 NSCLC 89.4% | NCI-H522 lung 87.4% | 786-0 renal 103% | COLO 205 colon 114% | DU-145 prostate 103% | K-562 leukemia 107% | MALME-3M melanoma 100% | MDA-MB-231 breast 109% | RXF 393 renal 106% | SF-268 CNS 90.5% | SF-295 CNS 102% | SF-539 CNS 101% | UACC-257 melanoma 82.7% | M14 melanoma 92.9%

O=C(O)c1nn(-c2ccc(Cl)cc2)nc1N1CCCC1
inactive: NCI-H23 lung 91% | NCI-H226 lung 90.8% | NCI-H322M lung 97.7% | HOP-62 NSCLC 97.5% | NCI-H460 lung 101% | HOP-92 NSCLC 77.1% | NCI-H522 lung 89.3% | 786-0 renal 100% | COLO 205 colon 111% | DU-145 prostate 91.3% | K-562 leukemia 87.2% | MALME-3M melanoma 90% | MDA-MB-231 breast 101% | RXF 393 renal 85.4% | SF-268 CNS 98.3% | SF-295 CNS 90.5% | SF-539 CNS 96.1% | UACC-257 melanoma 94.7% | M14 melanoma 96.7%

c1ccc(-c2cn3nc(-c4c[nH]c5ccccc45)sc3n2)cc1
inactive: NCI-H23 lung 87.6% | NCI-H226 lung 77.3% | NCI-H322M lung 71.4% | HOP-62 NSCLC 73.6% | NCI-H460 lung 89.2% | HOP-92 NSCLC 75.5% | NCI-H522 lung 61.2% | 786-0 renal 102% | COLO 205 colon 87.1% | DU-145 prostate 98% | K-562 leukemia 42.4% | MALME-3M melanoma 62.6% | MDA-MB-231 breast 76.5% | RXF 393 renal 97.4% | SF-268 CNS 94.4% | SF-295 CNS 83.7% | SF-539 CNS 85.5% | UACC-257 melanoma 83.2% | M14 melanoma 71.1%

O=C(Nc1ncc(Cc2ccccc2)s1)c1cc(-c2ccccc2)nc2ccccc12
inactive: NCI-H23 lung 89.3% | NCI-H226 lung 89.3% | NCI-H322M lung 99.1% | HOP-62 NSCLC 94.1% | NCI-H460 lung 101% | HOP-92 NSCLC 84.1% | NCI-H522 lung 87.6% | 786-0 renal 105% | COLO 205 colon 100% | DU-145 prostate 110% | K-562 leukemia 103% | MALME-3M melanoma 98% | MDA-MB-231 breast 104% | RXF 393 renal 90.5% | SF-268 CNS 103% | SF-295 CNS 107% | SF-539 CNS 101% | UACC-257 melanoma 92.9% | M14 melanoma 93.3%

O=C(Nc1cccc(Cn2c(=O)[nH]c3ccc(Oc4ncccn4)cc3c2=O)c1)c1cccc(Cl)c1
inactive: NCI-H23 lung 48.6% | NCI-H226 lung 68.6% | NCI-H322M lung 75.5% | HOP-62 NSCLC 79.3% | NCI-H460 lung 57.7% | NCI-H522 lung 61.5% | A549/ATCC NSCLC 55.5% | 786-0 renal 65.8% | COLO 205 colon 71.9% | DU-145 prostate 56.5% | K-562 leukemia 27.1% | MALME-3M melanoma 79.5% | MDA-MB-231 breast 72.6% | RXF 393 renal 81.1% | SF-268 CNS 55.6% | SF-295 CNS 45.5% | SF-539 CNS 71.3% | UACC-257 melanoma 44% | M14 melanoma 70%

C(CCCSC1=NCCN1)CCSC1=NCCN1
inactive: NCI-H23 lung 94.8% | NCI-H226 lung 107% | NCI-H322M lung 113% | HOP-62 NSCLC 93.1% | NCI-H460 lung 110% | NCI-H522 lung 103% | A549/ATCC NSCLC 104% | 786-0 renal 97% | COLO 205 colon 121% | DU-145 prostate 109% | K-562 leukemia 116% | MALME-3M melanoma 104% | MDA-MB-231 breast 103% | RXF 393 renal 104% | SF-268 CNS 106% | SF-295 CNS 108% | SF-539 CNS 101% | UACC-257 melanoma 98.5% | M14 melanoma 99.3%

Cc1nc2cccc(NCc3ccc(C(=O)NO)cc3)c2c(=O)n1-c1ccccc1
inactive: NCI-H226 lung 67.2% | NCI-H322M lung 66.8% | HOP-62 NSCLC 43.9% | NCI-H460 lung 29.3% | 786-0 renal 54.5% | DU-145 prostate 26.7% | K-562 leukemia 18.7% | MALME-3M melanoma 35.3% | MDA-MB-231 breast 48.2% | RXF 393 renal 28.2% | SF-268 CNS 54% | SF-295 CNS 16% | SF-539 CNS 15.1% | UACC-257 melanoma 53.4% | M14 melanoma 32.8%
active: NCI-H23 lung -16.8% | NCI-H522 lung -2.46% | COLO 205 colon -37.9%

COC(=O)[C@H](C)NC(=O)c1ccc(NC(=O)c2[nH]c(C)c(Cl)c2Cl)c(OCCN)c1
inactive: NCI-H23 lung 106% | NCI-H226 lung 112% | NCI-H322M lung 101% | HOP-62 NSCLC 106% | NCI-H460 lung 105% | NCI-H522 lung 107% | A549/ATCC NSCLC 98.1% | 786-0 renal 98.6% | COLO 205 colon 104% | DU-145 prostate 104% | K-562 leukemia 66.7% | MALME-3M melanoma 113% | MDA-MB-231 breast 103% | RXF 393 renal 115% | SF-268 CNS 96.3% | SF-295 CNS 102% | SF-539 CNS 101% | UACC-257 melanoma 104% | M14 melanoma 119%

Cn1cc(-c2ccc3occ(-c4cccc(-c5ccncc5)c4)c3n2)cn1
inactive: NCI-H23 lung 19.5% | NCI-H226 lung 33.6% | NCI-H322M lung 34.3% | HOP-62 NSCLC 13.9% | NCI-H460 lung 13.5% | A549/ATCC NSCLC 17.7% | 786-0 renal 17.7% | COLO 205 colon 14.7% | DU-145 prostate 26.9% | MALME-3M melanoma 21.2% | MDA-MB-231 breast 35.4% | SF-268 CNS 28.5% | UACC-257 melanoma 40.9%
active: NCI-H522 lung -18.5% | K-562 leukemia 8.55% | RXF 393 renal 4.67% | SF-295 CNS 1.64% | SF-539 CNS -23% | M14 melanoma 1.71%

Cc1cccc(C)c1NC(=O)Nc1ccccc1
active: DU-145 prostate 9.29%
inactive: NCI-H23 lung 88.4% | NCI-H226 lung 107% | NCI-H322M lung 80.3% | HOP-62 NSCLC 95.8% | NCI-H460 lung 44% | HOP-92 NSCLC 128% | NCI-H522 lung 49.4% | 786-0 renal 110% | COLO 205 colon 102% | K-562 leukemia 102% | MALME-3M melanoma 98.4% | MDA-MB-231 breast 96.9% | RXF 393 renal 87.3% | SF-268 CNS 96.1% | SF-295 CNS 66.7% | SF-539 CNS 108% | UACC-257 melanoma 98.2% | M14 melanoma 109%

C#Cc1ccc(NC(=O)Cc2ccc(/C=C/C(=O)c3nccn3C)cc2)cc1
inactive: NCI-H23 lung 40.4% | NCI-H226 lung 90.6% | NCI-H322M lung 57.6% | HOP-62 NSCLC 48.3% | NCI-H460 lung 22.6% | NCI-H522 lung 68.1% | A549/ATCC NSCLC 74.6% | 786-0 renal 30% | COLO 205 colon 66% | DU-145 prostate 12.6% | K-562 leukemia 18.2% | MALME-3M melanoma 95.7% | MDA-MB-231 breast 54.4% | RXF 393 renal 21.8% | SF-268 CNS 38% | SF-295 CNS 77% | SF-539 CNS 26.3% | UACC-257 melanoma 103% | M14 melanoma 98.6%

CCOC(=O)CCC(=O)P(=O)(O)O
inactive: NCI-H23 lung 116% | NCI-H226 lung 110% | NCI-H322M lung 103% | HOP-62 NSCLC 97.8% | NCI-H460 lung 113% | NCI-H522 lung 84.7% | 786-0 renal 98.6% | COLO 205 colon 93.9% | DU-145 prostate 114% | MALME-3M melanoma 103% | MDA-MB-231 breast 119% | RXF 393 renal 122% | SF-268 CNS 114% | SF-295 CNS 101% | SF-539 CNS 101% | UACC-257 melanoma 93% | M14 melanoma 92.4%
active: K-562 leukemia 8.96%

Cc1cc(N2CCOCC2)nc(N(CCCNc2ccnc3cc(Cl)ccc23)Cc2ccc3c(c2)OCO3)n1
inactive: NCI-H23 lung 13.5% | NCI-H226 lung 13.8% | NCI-H322M lung 21.4% | DU-145 prostate 20.3% | SF-268 CNS 15%
active: HOP-62 NSCLC -17.6% | NCI-H460 lung -11.5% | NCI-H522 lung -66.4% | A549/ATCC NSCLC 2.51% | 786-0 renal -79% | COLO 205 colon -58.5% | K-562 leukemia -43.7% | MALME-3M melanoma -20.5% | MDA-MB-231 breast -37.1% | RXF 393 renal -75.6% | SF-295 CNS -69% | SF-539 CNS -75.4% | UACC-257 melanoma -31.5% | M14 melanoma -61.1%
